Data: PubChem BioAssay (NCI)
The panel holds about 79,000 compounds, 15% with a hit somewhere; the sample as a whole holds those more often. A number with no mark means an inactive call. The source made the active and inactive calls. Cut-off read from the data, not from the text of the source: active = growth inhibition above about 70%; inactive = the rest.

Tests used:
[1] = NCI Yeast Anticancer Drug Screen. Data for the rad50 strain (AID 155);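 note: 0% = growth of vehicle-only cultures of the same strain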; conditions: S. cerevisiae rad50 strain growth inhibition, active compounds read high
How it was run: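 Relative growth inhibition (compound vs vehicle) was measured in yeast with a defined repair-gene alteration.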

[2] = NCI Yeast Anticancer Drug Screen. Data for the mec2-1 strain (AID 157); conditions: S. cerevisiae mec2-1 strain, active compounds read high
How it was run: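 Each compound was tested on mec2-1 yeast, a strain altered in DNA damage repair or cell cycle control. Growth inhibition is reported relative to vehicle.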

[3] = NCI Yeast Anticancer Drug Screen. Data for the sgs1 mgt1 strain (AID 161);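 note: 0% = growth of cultures given vehicle only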; conditions: S. cerevisiae sgs1 mgt1 strain, active compounds read high
How it was run: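 Genetically altered yeast, compound exposure, growth inhibition relative to vehicle.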

[4] = NCI Yeast Anticancer Drug Screen. Data for the cln2 rad14 strain (AID 165);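 note: 0% = growth equal to vehicle treated cultures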; conditions: S. cerevisiae cln2 rad14 strain, active compounds read high
How it was run: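 Test compounds were added to cln2 rad14 yeast cultures; inhibition of growth was then determined by comparison with vehicle treatment.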

[5] = NCI Yeast Anticancer Drug Screen. Data for the bub3 strain (AID 167); conditions: S. cerevisiae bub3 mutant strain, active compounds read high
How it was run: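 Screening used yeast with an engineered genetic alteration affecting cell cycle control. Compound-exposed cultures were compared with vehicle cultures, and reduced growth was taken as inhibition.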

[6] = NCI Yeast Anticancer Drug Screen. Data for the mlh1 rad18 strain (AID 175); conditions: S. cerevisiae mlh1 rad18 strain growth inhibition, active compounds read high
How it was run: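 Inhibition values reflect reduced growth of mutant yeast versus vehicle-treated controls following compound exposure; the mutations affect DNA damage repair.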

[7] = at 5.0 µM (retest, dose inferred, filed as 0.5)
[8] = at 50.0 µM (retest, dose inferred, filed as 5.0)

COC(=O)c1ccc(CCc2cc(O)ccc2O)cc1
growth inhibition [1, 7]: 58% | growth inhibition [1, 8]: 99% (active) | growth inhibition ([1]; at 50.0 µM): 98.8% (active) | growth inhibition [2, 7]: 74% (active) | growth inhibition [2, 8]: 100% (active) | growth inhibition ([2]; at 50.0 µM): 98.5% (active) | growth inhibition [3, 7]: 70% (active) | growth inhibition [3, 8]: 99% (active) | growth inhibition ([3]; at 50.0 µM): 98% (active) | growth inhibition [4, 7]: 27% | growth inhibition [4, 8]: 99% (active) | growth inhibition ([4]; at 50.0 µM): 88.8% (active) | growth inhibition [5, 7]: 52% | growth inhibition [5, 8]: 99% (active) | growth inhibition ([5]; at 50.0 µM): 98.5% (active) | growth inhibition [6, 7]: 88% (active) | growth inhibition [6, 8]: 99% (active) | growth inhibition ([6]; at 50.0 µM): 98.8% (active)

CCC1(C)C(C#N)(C#N)C1(C#N)C#N
growth inhibition [1, 7]: -18% | growth inhibition [1, 8]: 95% (active) | growth inhibition ([1]; at 50.0 µM): 81.7% (active) | growth inhibition [2, 7]: -36% | growth inhibition [2, 8]: 95% (active) | growth inhibition ([2]; at 50.0 µM): 92.6% (active) | growth inhibition [3, 7]: -36% | growth inhibition [3, 8]: 66% | growth inhibition ([3]; at 50.0 µM): 97.8% (active) | growth inhibition [4, 7]: -42% | growth inhibition [4, 8]: 85% (active) | growth inhibition ([4]; at 50.0 µM): 43.7% | growth inhibition [5, 7]: -36% | growth inhibition [5, 8]: 95% (active) | growth inhibition ([5]; at 50.0 µM): 95.4% (active) | growth inhibition [6, 7]: -46% | growth inhibition [6, 8]: 95% (active) | growth inhibition ([6]; at 50.0 µM): 98.2% (active)

COc1ccc(C2c3cc4c(cc3OC(NCCO)C2C)OCO4)cc1 (stereo not given)
growth inhibition [1, 7]: -3% | growth inhibition [1, 8]: 88% (active) | growth inhibition ([1]; at 50.0 µM): 89% (active) | growth inhibition [2, 7]: -43% | growth inhibition [2, 8]: 86% (active) | growth inhibition ([2]; at 50.0 µM): 92.5% (active) | growth inhibition [3, 7]: -50% | growth inhibition [3, 8]: 82% (active) | growth inhibition ([3]; at 50.0 µM): 90.3% (active) | growth inhibition [4, 7]: 5% | growth inhibition [4, 8]: 78% (active) | growth inhibition ([4]; at 50.0 µM): 92% (active) | growth inhibition [5, 7]: -24% | growth inhibition [5, 8]: 95% (active) | growth inhibition ([5]; at 50.0 µM): 91.2% (active) | growth inhibition [6, 7]: -18% | growth inhibition [6, 8]: 91% (active) | growth inhibition ([6]; at 50.0 µM): 88.2% (active)

COc1ccccc1NC(c1ccccc1)c1ccc2cccnc2c1O (stereo not given)
growth inhibition [1, 7]: 2% | growth inhibition [1, 8]: 50% | growth inhibition ([1]; at 50.0 µM): 81.2% (active) | growth inhibition [2, 7]: 3% | growth inhibition [2, 8]: 60% | growth inhibition ([2]; at 50.0 µM): 49.2% | growth inhibition [3, 7]: 7% | growth inhibition [3, 8]: 45% | growth inhibition ([3]; at 50.0 µM): 73.2% (active) | growth inhibition [4, 7]: -7% | growth inhibition [4, 8]: -1% | growth inhibition ([4]; at 50.0 µM): 15.2% | growth inhibition [5, 7]: -5% | growth inhibition [5, 8]: 18% | growth inhibition ([5]; at 50.0 µM): 2.9% | growth inhibition [6, 7]: -23% | growth inhibition [6, 8]: 44% | growth inhibition ([6]; at 50.0 µM): 75% (active)

O=C(c1cccs1)N(C(=S)N1CCN(c2ccccn2)CC1)c1ccccc1
growth inhibition [1, 7]: 10% | growth inhibition [1, 8]: 16% | growth inhibition ([1]; at 50.0 µM): 15.4% | growth inhibition [2, 7]: -8% | growth inhibition [2, 8]: 8% | growth inhibition ([2]; at 50.0 µM): 7.85% | growth inhibition [3, 7]: 3% | growth inhibition [3, 8]: 1% | growth inhibition ([3]; at 50.0 µM): 36.6% | growth inhibition [4, 7]: 6% | growth inhibition [4, 8]: 10% | growth inhibition ([4]; at 50.0 µM): 20.8% | growth inhibition [5, 7]: -2% | growth inhibition [5, 8]: 3% | growth inhibition ([5]; at 50.0 µM): 16.1% | growth inhibition [6, 7]: -3% | growth inhibition [6, 8]: 14% | growth inhibition ([6]; at 50.0 µM): 63.8%

CCOc1cc(C(c2ccc(N(C)C)cc2)c2ccc(N(C)C)cc2)ccc1O
growth inhibition [1, 7]: -1% | growth inhibition [1, 8]: 26% | growth inhibition ([1]; at 50.0 µM): 36.2% | growth inhibition [2, 7]: -1% | growth inhibition [2, 8]: 52% | growth inhibition ([2]; at 50.0 µM): 44.8% | growth inhibition [3, 7]: 0% | growth inhibition [3, 8]: 54% | growth inhibition ([3]; at 50.0 µM): 74.2% (active) | growth inhibition [4, 7]: 2% | growth inhibition [4, 8]: 52% | growth inhibition ([4]; at 50.0 µM): 84.1% (active) | growth inhibition [5, 7]: 8% | growth inhibition [5, 8]: 79% (active) | growth inhibition ([5]; at 50.0 µM): 79.4% (active) | growth inhibition [6, 7]: 0% | growth inhibition [6, 8]: 42% | growth inhibition ([6]; at 50.0 µM): 59.5%

CCC(=O)C(CC)(c1ccc(OC(C)=O)cc1)c1ccc(OC(C)=O)cc1
growth inhibition [1, 7]: 13% | growth inhibition [1, 8]: 82% (active) | growth inhibition ([1]; at 50.0 µM): -20.3% | growth inhibition [2, 7]: 24% | growth inhibition [2, 8]: 73% (active) | growth inhibition ([2]; at 50.0 µM): -1.2% | growth inhibition [3, 7]: 9% | growth inhibition [3, 8]: 75% (active) | growth inhibition ([3]; at 50.0 µM): 53.1% | growth inhibition [4, 7]: 9% | growth inhibition [4, 8]: 33% | growth inhibition ([4]; at 50.0 µM): 14.7% | growth inhibition [5, 7]: 9% | growth inhibition [5, 8]: 59% | growth inhibition ([5]; at 50.0 µM): 35.1% | growth inhibition [6, 7]: 21% | growth inhibition [6, 8]: 93% (active) | growth inhibition ([6]; at 50.0 µM): -1.85%

C/C(=N\NC(=S)Nc1ccc(C(=O)O)cc1C)c1ccc2ccccc2n1
growth inhibition [1, 7]: 1% | growth inhibition [1, 8]: 55% | growth inhibition ([1]; at 50.0 µM): 86.2% (active) | growth inhibition [2, 7]: 20% | growth inhibition [2, 8]: 62% | growth inhibition ([2]; at 50.0 µM): 97.8% (active) | growth inhibition [3, 7]: -3% | growth inhibition [3, 8]: 42% | growth inhibition ([3]; at 50.0 µM): 81.6% (active) | growth inhibition [4, 7]: 11% | growth inhibition [4, 8]: 30% | growth inhibition ([4]; at 50.0 µM): 33% | growth inhibition [5, 7]: 0% | growth inhibition [5, 8]: 45% | growth inhibition ([5]; at 50.0 µM): 34% | growth inhibition [6, 7]: -1% | growth inhibition [6, 8]: 49% | growth inhibition ([6]; at 50.0 µM): 91.7% (active)

O=C(CNS(=O)(=O)Cc1ccccc1)NCC(=O)NNc1ccccc1
growth inhibition [1, 7]: 12% | growth inhibition [1, 8]: 55% | growth inhibition ([1]; at 50.0 µM): 59.5% | growth inhibition [2, 7]: 1% | growth inhibition [2, 8]: 29% | growth inhibition ([2]; at 50.0 µM): 29.4% | growth inhibition [3, 7]: -5% | growth inhibition [3, 8]: 63% | growth inhibition ([3]; at 50.0 µM): 58.2% | growth inhibition [4, 7]: 12% | growth inhibition [4, 8]: 40% | growth inhibition ([4]; at 50.0 µM): 44.4% | growth inhibition [5, 7]: 1% | growth inhibition [5, 8]: 53% | growth inhibition ([5]; at 50.0 µM): 20.1% | growth inhibition [6, 7]: 31% | growth inhibition [6, 8]: 76% (active) | growth inhibition ([6]; at 50.0 µM): 81.7% (active)

CCOc1ccccc1C(=O)Nc1cc(C)nn1-c1ccccc1
growth inhibition [1, 7]: 5% | growth inhibition [1, 8]: 4% | growth inhibition ([1]; at 50.0 µM): 29.4% | growth inhibition [2, 7]: 7% | growth inhibition [2, 8]: 4% | growth inhibition ([2]; at 50.0 µM): 99.2% (active) | growth inhibition [3, 7]: 7% | growth inhibition [3, 8]: 6% | growth inhibition ([3]; at 50.0 µM): 99.4% (active) | growth inhibition [4, 7]: 0% | growth inhibition [4, 8]: -1% | growth inhibition ([4]; at 50.0 µM): 98.8% (active) | growth inhibition [5, 7]: -1% | growth inhibition [5, 8]: -3% | growth inhibition ([5]; at 50.0 µM): 99.3% (active) | growth inhibition [6, 7]: -1% | growth inhibition [6, 8]: 0% | growth inhibition ([6]; at 50.0 µM): 99.5% (active)
